# Results published in PubChem BioAssay (NCATS).
# Results filed as inconclusive are left out. Entries that show only a call come without a potency. Active and inactive are the calls of the source. Calls come from the whole dose curve; as a rule, active = well fitted curve in the direction sought with a large enough effect; inconclusive = small, poorly fitted or top-dose-only effect, or another doubt; inactive = no such curve, though single readings can be large; an effect the other way counts as inactive or inconclusive.
# Columns and labels:
# [1] = target: Calcium and integrin-binding protein 1 (Homo sapiens) (UniProt Q99828); assay: Confirmatory qHTS for Identification of Calcium Integrin Binding Protein 1 (CIB1) Competitor (AID 1508617); note: nearly all actives have a fitted effect of over 65% in size
# Sequence of Calcium and integrin-binding protein 1 (Homo sapiens) (Q99828 whole entry, looked up): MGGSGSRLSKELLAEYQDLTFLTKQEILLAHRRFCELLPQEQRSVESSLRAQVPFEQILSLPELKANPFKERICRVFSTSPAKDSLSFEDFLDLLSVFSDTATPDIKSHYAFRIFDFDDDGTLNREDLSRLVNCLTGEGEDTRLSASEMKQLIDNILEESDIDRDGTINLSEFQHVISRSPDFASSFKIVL
# How it was run: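 Compounds at up to 114 uM final met 1 uM GST-tagged CIB1 for 15 min at room temperature (HEPES pH 7.4, 5 mM CaCl2). FITC-labelled alphaIIb peptide, 100 nM, added; polarization read after 15 min more.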
# [2] = target: Calcium and integrin-binding protein 1 (Homo sapiens) (UniProt Q99828); assay: Primary qHTS for Identification of Calcium Integrin Binding Protein 1 (CIB1) Competitor (AID 1508620);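 note: GST tagged CIB1 binding a fluorescein labelled alphaIIb integrin peptide tracer; top concentration of the series differs between compounds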
# How it was run: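 Fluorescence polarization competition: CIB1-GST (1 uM final) preincubated with compound 15 min at room temperature, then FITC-labeled alphaIIb peptide (100 nM final) added for another 15 min. Polarization read at Ex 480/Em 540.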
# [3] = Primary qHTS for small molecule stabilizers of the endoplasmic reticulum resident proteome: Secreted ER Calcium Modulated Protein (SERCaMP) assay (AID 1508630)
# How it was run: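 GLuc-SERCaMP-expressing SH-SY5Y cells, pretreated 16 h with compound, are challenged with thapsigargin to empty ER calcium stores; after 4 h, coelenterazine is added directly to the medium and luminescence is imaged.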
# [4] = Counterscreen qHTS for small molecule stabilizers of the endoplasmic reticulum resident proteome: GLuc-NoTag assay (AID 1508627);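 note: SH-SY5Y cells given compound then 100 nM thapsigargin to empty ER calcium; series mostly up to about 76 µM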
# How it was run: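 SH-SY5Y cells stably expressing constitutively secreted GLuc (no SERCaMP tag) were pre-incubated 5 h, treated with compound for 19 h, then 100 nM thapsigargin for 4 h at 37C; medium GLuc read by coelenterazine luminescence.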
smiles,measurement,setting,value
NC(=O)c1ncn([C@@H]2O[C@H](CO)[C@@H](O)[C@@H]2O)c1O,Potency,[1],inactive
same,Potency,[2],inactive
C=C1C(=O)O[C@H]2[C@@H]1CCC(C)=CCC[C@@]1(C)O[C@@H]21,Potency,[2],inactive
CN(C)CCN1C(=O)c2cccc3cc(N)cc(c23)C1=O,Potency,[1],inactive
same,outcome,[3],inactive
C[C@@H](NCc1cc2ccccc2[nH]1)c1cccc2ccccc12,Potency,[1],inactive
same,outcome,[3],inactive
N=c1ccn2c(n1)O[C@H]1[C@@H](O)[C@@H](CO)O[C@H]12,Potency,[2],inactive
CCOC(=O)N1CCN([N+]([O-])=NOc2ccc([N+](=O)[O-])cc2[N+](=O)[O-])CC1,Potency,[2],inactive
Cc1[nH]c(C=C2C(=O)Nc3ccccc32)c(C)c1CCC(=O)O,Potency,[2],inactive
same,outcome,[3],inactive
CCCCOc1ccc(C(=O)Nc2ccc(F)cc2F)cc1,Potency,[2],inactive
CCOC(=O)C=C[C@H](C[C@@H]1CCNC1=O)NC(=O)[C@@H](CC(=O)[C@@H](NC(=O)c1cc(C)on1)C(C)C)Cc1ccc(F)cc1,Potency,[2],inactive
same,outcome,[3],inactive
C[C@]12CCC(=O)C=C1[C@@H]1CC1[C@H]1[C@H]3[C@@H]4C[C@H]4[C@@]4(CCC(=O)O4)[C@@]3(C)CC[C@H]12 (stereo not given in full),Potency,[2],inactive
same,outcome,[3],inactive
Nc1ncn([C@@H]2O[C@H](CO)[C@@H](O)[C@@H]2O)c(=O)n1,Potency,[2],inactive
same,outcome,[3],inactive
C=C1C[C@@]2(O)O[C@@]3(C[C@H]2C(C)C)[C@H](C)CC[C@H]13,Potency,[2],inactive
same,outcome,[3],inactive
COC(=O)[C@H](CCCN=C(N)N)NS(=O)(=O)c1ccc(C)cc1,Potency,[2],inactive
NC(=O)c1cccc(-c2cccc(OC(=O)NC3CCCCC3)c2)c1,Potency,[2],inactive
same,outcome,[3],inactive
CC(=O)N[C@H]1[C@@H]([C@H](O)[C@H](O)CO)OC(C(=O)O)=C[C@@H]1N=C(N)N,Potency,[2],inactive
same,outcome,[3],inactive
CC(C)(O)CC[C@@H](O)[C@](C)(O)[C@H]1CC[C@@]2(O)C3=CC(=O)[C@@H]4C[C@@H](O)[C@@H](O)C[C@]4(C)[C@@H]3CC[C@]12C,Potency,[2],inactive
same,outcome,[3],inactive
CC(C)OC(=O)[C@H](C)N[P@](=O)(OC[C@H]1O[C@@H](n2ccc(=O)[nH]c2=O)[C@](C)(F)[C@H]1O)Oc1ccccc1,Potency,[2],inactive
same,outcome,[3],inactive
CC(=O)O[C@@]12CO[C@H]1C[C@H](O)[C@@]1(C)C(=O)[C@H](O)C3=C(C)[C@@H](OC(=O)C(O)[C@@H](NC(=O)OC(C)(C)C)c4ccccc4)C[C@@](O)([C@@H](OC(=O)c4ccccc4)[C@@H]21)C3(C)C (stereo not given in full),Potency,[2],inactive
same,outcome,[3],inactive
C=CC[C@@H]1C=C(C)C[C@H](C)C[C@H](OC)[C@H]2O[C@@](O)(C(=O)C(=O)N3CCCC[C@H]3C(=O)O[C@H](C(C)=C[C@@H]3CC[C@H](O)[C@H](OC)C3)[C@@H](C)[C@@H](O)CC1=O)[C@@H](C)C[C@@H]2OC,Potency,[2],inactive
same,outcome,[4],inactive
CCC(C(=O)O)C1CCC(C)C(C(C)C(O)C(C)C(=O)C(CC)C2OC3(C=CC(O)[C@@]4(CC[C@](C)(C5CC[C@@](O)(CC)C(C)O5)O4)O3)C(C)CC2C)O1 (stereo not given in full),Potency,[2],inactive
C[C@H]1C[C@H]2[C@@H]3CCC4=CC(=O)C=C[C@]4(C)[C@@H]3C(=O)C[C@]2(C)[C@@]1(O)C(=O)CO,Potency,[2],inactive
same,outcome,[3],inactive
Cc1noc(-c2ccc(CSCCC(=O)O)cc2)c1NC(=O)OC(C)c1ccccc1Cl (stereo not given),Potency,[2],inactive
C[C@H](NC(=O)[C@@H](O)c1cc(F)cc(F)c1)C(=O)N[C@@H]1C(=O)N(C)c2ccccc2-c2ccccc21,Potency,[2],inactive
CNC(=O)c1ccc(Nc2cc(Nc3ccccc3S(=O)(=O)C(C)C)c3cc[nH]c3n2)nc1,Potency,[2],inactive
O=C(C=CC#Cc1cccc(NS(=O)(=O)c2ccccc2)c1)NO,Potency,[2],inactive
same,outcome,[3],inactive
CC(C=CC1=C(C)CCCC1(C)C)=CC=CC(C)=CC(=O)Nc1ccc(O)cc1,Potency,[2],inactive
CC(N[C@H]1CCCC[C@H]1NC(=O)c1ccc(Cl)cc1)c1cccc2ccccc12 (stereo not given in full),Potency,[2],inactive
same,outcome,[3],inactive
C[C@](Cc1c[nH]c2ccccc12)(NC(=O)OC1C2CC3CC(C2)CC1C3)C(=O)NC[C@H](NC(=O)CCC(=O)O)c1ccccc1 (stereo not given in full),Potency,[2],inactive
same,outcome,[3],inactive
CC(C)N1[N]C(=C2C=c3cc(O)ccc3=N2)c2c(N)ncnc21,Potency,[2],inactive
same,outcome,[3],inactive
Cc1ccc([N+](=O)[O-])cc1S(=O)(=O)N(C)N=Cc1cnc2ccc(Br)cn12,Potency,[2],inactive
same,outcome,[3],inactive
CC[C@H]1OC(=O)[C@H](C)[C@@H](O[C@H]2C[C@@](C)(OC)[C@@H](O)[C@H](C)O2)[C@H](C)[C@@H](O[C@@H]2O[C@H](C)C[C@H](N(C)C)[C@@H]2O)[C@](C)(OC)C[C@@H](C)C(=O)[C@H](C)[C@@H](O)[C@]1(C)O,Potency,[2],inactive
same,outcome,[3],inactive
C[N+]1(C)[C@@H]2C[C@@H](OC(=O)C(O)(c3cccs3)c3cccs3)C[C@H]1[C@@H]1O[C@@H]12,Potency,[2],inactive
CCOC(=O)[C@@H](N)Cc1ccc(-c2cc(O[C@H](c3ccc(Cl)cc3-n3ccc(C)n3)C(F)(F)F)nc(N)n2)cc1,Potency,[2],inactive
same,outcome,[3],inactive
CC(=O)O[C@H]1C[C@@H]2CC[C@H]3[C@H]4C[C@H]([N+]5(C)CCCCC5)[C@@H](OC(C)=O)[C@@]4(C)CC[C@@H]3[C@@]2(C)C[C@H]1[N+]1(C)CCCCC1,Potency,[2],inactive
same,outcome,[3],inactive
N#CC(=C(O)c1ccc(Cl)cc1Cl)c1nc2cc(Cl)ccc2c(=O)[nH]1,Potency,[2],inactive
Cc1cnn(C)c1C(=O)Nc1cc(Nc2ccc3c(C=Cc4ccccn4)n[nH]c3c2)ccc1F,Potency,[2],inactive
CON=C(C(=O)N[C@@H]1C(=O)N2C(C(=O)O)=C(CSC(=O)c3ccco3)CS[C@H]12)c1csc(N)n1,Potency,[2],inactive
same,outcome,[3],inactive
COc1ccc(C[C@@H](C)[C@@H](C)Cc2ccc(OC)c(OC)c2)cc1OC,Potency,[2],inactive
same,outcome,[3],inactive
COc1ccc(Nc2nccc(NCCO)n2)cc1,Potency,[2],inactive
same,outcome,[3],inactive
Cc1cnc(NC(=O)Nc2cc(Br)c(C)cc2OC[C@@H]2CNCCO2)cn1,Potency,[2],inactive
same,outcome,[3],inactive
O=C(NNC(=O)c1ccc(CNS(=O)(=O)c2ccc(F)c(Cl)c2)cc1)c1ccccc1,Potency,[2],inactive
N#Cc1ccc(COC[C@H]2O[C@@H](n3c(NCc4ccc(Cl)c(Cl)c4)nc4c(N)ncnc43)[C@@H](O)[C@@H]2O)cc1,Potency,[2],inactive
same,outcome,[3],inactive
C[C@H](O)[C@@H]1C(=O)N2C(C(=O)O)=C(S[C@@H]3CN[C@H](CNS(N)(=O)=O)C3)[C@@H](C)[C@@H]12,Potency,[2],inactive
same,outcome,[3],inactive
CCCCCCCN(CC)CCCC(O)c1ccc(NS(C)(=O)=O)cc1 (stereo not given),Potency,[2],inactive
same,outcome,[3],inactive
O=C(O)C(=O)Nc1cccc(C2=NN=N[N]2)c1,Potency,[2],inactive
same,outcome,[3],inactive
O=C(O)CCCCC(CCSCc1ccccc1)SCc1ccccc1 (stereo not given),Potency,[2],inactive
same,outcome,[3],inactive
Cn1cc(-c2cnn3c(N)c(Br)c([C@H]4CCCNC4)nc23)cn1,Potency,[2],inactive
same,outcome,[3],inactive
Cc1ccc2nc(NCCN)c3ncc(C)n3c2c1,Potency,[2],inactive
same,outcome,[3],inactive
Oc1ccc(-c2ccc(-c3cc(Nc4cccc(CNC5CC5)c4)n[nH]3)cc2)c(O)c1,Potency,[2],inactive
same,outcome,[3],inactive
COc1ccc([C@@H]2CNC(=O)C2)cc1OC1CCCC1,Potency,[2],inactive
same,outcome,[3],inactive
CN(CC(=O)N(Cc1ccc(C2CCCCC2)cc1)c1ccc(C(=O)O)c(O)c1)S(=O)(=O)c1c(F)c(F)c(F)c(F)c1F,Potency,[2],inactive
same,outcome,[3],inactive
CN(C)c1ccc(C(=O)NCCCCCCC(=O)NO)cc1,Potency,[2],inactive
same,outcome,[3],inactive
Nc1ccc(C(=O)Nc2cccc(-c3nc(N4CCOCC4)c4oc5ncccc5c4n3)c2)cn1,Potency,[2],inactive
same,outcome,[3],inactive
C[C@H](CCC(=O)O)[C@H]1CCC2C3C[C@H](O)[C@@H]4C[C@H](O)CC[C@]4(C)C3CC[C@@]21C (stereo not given in full),Potency,[2],inactive
same,outcome,[3],inactive
Oc1ccc([C@@H]2Oc3ccc(O)cc3[C@@H]3CCC[C@@H]32)cc1,Potency,[2],inactive
same,outcome,[3],inactive
CON=C(C(=O)N[C@@H]1C(=O)N2C(C(=O)O)=C(Cn3ccc(=N)n3CCO)CS[C@H]12)c1csc(N)n1,Potency,[2],inactive
same,outcome,[3],inactive
Cn1cnc(=N)c2[nH]cnc21,Potency,[2],inactive
same,outcome,[3],inactive
COc1cc(O)c2c(c1)C1OC1C[C@H](O)[C@H](O)C(=O)C=CC[C@H](C)OC2=O (stereo not given in full),Potency,[2],inactive
same,outcome,[3],inactive
O=C(NCc1ccccc1)[C@H](Cc1ccccc1)NC(=O)[C@@H]1O[C@@H]1C(=O)NCCc1ccc(O)cc1,Potency,[2],inactive
same,outcome,[3],inactive
CCCCCCCCc1ccc(CCC(N)(CO)CO)cc1,Potency,[2],inactive
same,outcome,[3],inactive
COc1cc2c(Nc3ccc(Cl)c(Cl)c3F)ncnc2cc1OCC1C[C@@H]2CN(C)C[C@H]2C1,Potency,[2],inactive
same,outcome,[3],inactive
C=CC(=O)Nc1cc(NC(=O)c2ccc(C)c(NC(=O)c3ccno3)c2)cc(C(F)(F)F)c1,Potency,[2],inactive
same,outcome,[3],inactive
CCN(CC)CCCCNc1ncc2c(n1)N(C)C(=O)N(c1c(Cl)c(OC)cc(OC)c1Cl)C2,Potency,[2],inactive
same,outcome,[3],inactive
c1ccc2c(Oc3nc(Nc4ccc(N5CCOCC5)cc4)c4ncn(C5CCCCC5)c4n3)cccc2c1,Potency,[2],inactive
same,outcome,[3],inactive
c1cc(N[C@@H]2CCNC2)nc(-c2cnc3ccc(-c4cn[nH]c4)cn23)c1,Potency,[2],inactive
same,outcome,[3],inactive
CCN(CC)Cc1ccc2cc(COC(=O)Nc3ccc(C(=O)NO)cc3)ccc2c1,Potency,[2],inactive
same,outcome,[3],inactive
COc1cc([C@@H]2c3cc4c(cc3[C@@H](O[C@@H]3O[C@@H]5CO[C@@H](c6cccs6)O[C@@H]5[C@H](O)[C@@H]3O)[C@H]3COC(=O)[C@H]23)OCO4)cc(OC)c1O,Potency,[2],inactive
same,outcome,[3],inactive
COc1cc2ncnc(Nc3cccc(Br)c3)c2cc1OC,Potency,[2],inactive
same,outcome,[3],inactive
CN1C(C(=O)Nc2ccccn2)=C(O)c2sc(Cl)cc2S1(=O)=O,Potency,[2],inactive
same,outcome,[3],inactive
CC(C=CC(=O)NO)=C[C@@H](C)C(=O)c1ccc(N(C)C)cc1,Potency,[2],inactive
same,outcome,[3],inactive
Oc1cc(-c2nc(-c3ccccc3)[nH]c2-c2ccncc2)ccc1Cl,Potency,[2],inactive
same,outcome,[3],inactive
CC(=O)O[C@H]1C[C@@H]2CC[C@H]3[C@H]4C[C@H]([N+]5(C)CCCCC5)[C@@H](OC(C)=O)[C@@]4(C)CC[C@@H]3[C@@]2(C)C[C@H]1N1CCCCC1,Potency,[2],inactive
same,outcome,[3],inactive
